Results taken from the supplement of paper PMC3334620.
The full ranking holds about 33,000 sequences; the median of “E-score (-0.5 to 0.5)” is about -0.011, and the highest 2% start at about 0.28. Only a selection was taken, and the highest values are over-represented in it overall.

Biological target: T1, Gcr1 (UniProt P07261)
T1 sequence: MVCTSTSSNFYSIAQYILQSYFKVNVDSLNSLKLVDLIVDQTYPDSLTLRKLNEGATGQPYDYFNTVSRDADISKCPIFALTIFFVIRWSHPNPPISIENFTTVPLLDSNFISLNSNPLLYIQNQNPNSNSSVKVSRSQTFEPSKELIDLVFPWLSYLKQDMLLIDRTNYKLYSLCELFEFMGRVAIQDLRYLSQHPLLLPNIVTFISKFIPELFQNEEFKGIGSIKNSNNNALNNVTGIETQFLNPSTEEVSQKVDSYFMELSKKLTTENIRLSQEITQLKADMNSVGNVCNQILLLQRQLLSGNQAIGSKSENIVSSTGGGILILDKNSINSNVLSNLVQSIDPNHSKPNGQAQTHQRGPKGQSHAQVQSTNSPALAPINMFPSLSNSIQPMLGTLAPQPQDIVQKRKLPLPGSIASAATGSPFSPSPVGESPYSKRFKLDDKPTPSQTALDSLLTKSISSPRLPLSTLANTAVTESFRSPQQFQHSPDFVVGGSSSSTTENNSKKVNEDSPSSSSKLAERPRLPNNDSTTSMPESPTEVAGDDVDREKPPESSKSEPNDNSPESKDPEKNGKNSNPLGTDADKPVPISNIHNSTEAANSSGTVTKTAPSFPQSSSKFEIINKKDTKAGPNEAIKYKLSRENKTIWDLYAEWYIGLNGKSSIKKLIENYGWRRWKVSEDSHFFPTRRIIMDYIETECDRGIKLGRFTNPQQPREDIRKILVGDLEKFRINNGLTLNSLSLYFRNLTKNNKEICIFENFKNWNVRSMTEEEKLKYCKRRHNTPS
Experiment: PBM E-score (8-mer binding enrichment) (E-score (-0.5 to 0.5)); higher = stronger / more preferred TF binding
Settings: protein concentration: 100 nM; construct: GST-full length
Outline: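 Each ungapped eight-base word and its reverse complement, pooled, received an E-score from the Universal PBM Analysis Suite. Underlying scans, normalised with masliner, recorded fluorescent anti-GST bound to GST-tagged yeast transcription factors. These were applied at about 100-200 nM to universal all-10-mer Agilent arrays double-stranded by primer extension.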

Row | Sequence | PBM E-score
1 | CTTTGGAA | 0.282
2 | CCCACAAG | 0.0598
3 | AAGCAGCG | 0.135
4 | ATGGCACC | 0.201
5 | CATCAACA | 0.015
6 | GAGCGTGC | -0.1
7 | TGGATCAA | -0.0326
8 | ATCTGGAA | 0.333
9 | GATGCCAC | 0.342
10 | CGGGATTA | -0.0698
11 | CGACTGTC | -0.252
12 | GTCCTGTA | 0.168
13 | GGCTCCCA | 0.348
14 | GCACCCAA | 0.303
15 | TCCTCTAA | 0.282
16 | GCGCCTGA | 0.171
17 | ATGGAATA | 0.0994
18 | AAGCAGCC | 0.308
19 | AGATCGAT | -0.137
20 | GCCGAGTA | 0.115
21 | CAAGCTGC | 0.149
22 | GATACCAA | 0.154
23 | ATTCCAGG | 0.097
24 | GGCTACTA | 0.219
25 | GCGTCCTA | 0.43

Row | Sequence | PBM E-score
26 | ACGTCTCC | 0.101
27 | AGGGAAGC | 0.281
28 | ACACGCAG | 0.323
29 | TTCCTAAA | 0.36
30 | GCAGCAGC | 0.307
31 | ACGCTGCG | 0.086
32 | TGGCGCAA | -0.0289
33 | AGGGACCC | -0.0366
34 | TACACAGA | -0.106
35 | GGCAGCCA | 0.422
36 | CGGACGTC | 0.134
37 | AACGCCTA | -0.0917
38 | GCCGAATA | 0.2
39 | CAGGTATA | -0.0414
40 | ACATTTGC | -0.0633
41 | TATCCTGA | 0.156
42 | AATTGTCT | -0.147
43 | AGCCTTGA | -0.273
44 | TAAACCGA | -0.235
45 | CACTGGAA | 0.318
46 | GCGGCAAC | 0.0813
47 | GGGCGCGA | 0.187
48 | AATAGAGG | 0.297
49 | CCAGAAAA | 0.335
50 | CCTTCCCC | -0.122

Row | Sequence | PBM E-score
51 | GATCCTGA | 0.0899
52 | CCACCATC | 0.0892
53 | GAAGGGAC | -0.279
54 | AGTGGACA | -0.0203
55 | AATTCCTA | 0.0723
56 | CGAGACAG | -0.0925
57 | GAGTGGAA | 0.316
58 | AGAATACG | 0.182
59 | GTGGTAGA | -0.166
60 | AAGGTAAA | 0.0141
61 | CTCCGATC | -0.00026
62 | TGCTGCCA | -0.0494
63 | CGAGTGCC | -0.132
64 | ACCTATAT | 0.194
65 | CGGGTGCA | 0.0724
66 | AGAGGGAA | -0.176
67 | GCACTAAA | 0.0118
68 | ATAGCTGA | -0.0965
69 | AGACCTCC | -0.282
70 | ATTTTGGA | 0.282
71 | CTGCACAG | -0.0453
72 | ACTGTGCT | -0.231
73 | ACCCAGGT | 0.0419
74 | GCAGCCAA | 0.395
75 | GCTGCCTA | 0.305

Row | Sequence | PBM E-score
76 | CGCCCTAG | 0.143
77 | AAGCACCA | 0.0436
78 | CGTTCCAA | 0.03
79 | CACAGCTA | -0.0538
80 | AGGATTCA | -0.164
81 | ATAGGATA | -0.0284
82 | ACGGCTCA | -0.123
83 | CGCGCCGA | 0.0709
84 | GGTTCCAA | 0.391
85 | ATCCTAAA | 0.211
86 | ACAGCAGA | -0.0557
87 | CCACTACG | 0.323
88 | CAGTCCCA | 0.0489
89 | CAAATCGG | 0.0561
90 | TGGATCCA | 0.317
91 | ACCACTAG | 0.267
92 | AGAACCGG | 0.214
93 | GGTGCCCA | 0.382
94 | GGGAGCCA | 0.387
95 | AGGGTGCA | -0.0715
96 | CGCAACAG | -0.0598
97 | CACTGGAC | 0.0576
98 | GATAGGAA | 0.208
99 | ACTGATCA | -0.148
100 | CTGGCACC | 0.392

Row | Sequence | PBM E-score
101 | ACTGCACA | -0.211
102 | GAGCGTCA | 0.0398
103 | CGATCCAA | 0.0146
104 | ACGGTCGA | -0.354
105 | AAGTCTCG | -0.336
106 | GCGAAGCC | 0.1
107 | TACCTGAA | 0.0937
108 | GGCGTCCA | 0.436
109 | AAGCCCGA | 0.0664
110 | TAGCCTGA | -0.232
111 | CAAGGAAG | 0.143
112 | AGTTCCTA | 0.116
113 | GTTTTGGA | 0.122
114 | CGGCTCCC | 0.34
115 | GCGAGCGC | -0.0888
116 | GGACGCCC | 0.441
117 | GGACGTCA | -0.115
118 | TACCACTA | 0.365
119 | AAGGAAGC | 0.452
120 | AACCATCG | -0.148
121 | GTCCGAAA | 0.212
122 | AAGAAACC | 0.0595
123 | AATAGGAA | 0.352
124 | AAATGCTT | -0.208
125 | CTATGCTA | -0.075

Row | Sequence | PBM E-score
126 | TCGTCCCA | -0.0947
127 | CGTGGATC | 0.00349
128 | ATACTGCA | 0.0345
129 | CCATACTA | 0.0399
130 | ACGGGAAT | 0.111
131 | AACTACTC | 0.0802
132 | AAGCCTTC | -0.191
133 | CGGGCACG | 0.107
134 | GTCGCAAC | 0.0865
135 | ACGCTGAT | -0.0742
136 | ACATGTGA | -0.0765
137 | ATGATTTC | -0.142
138 | ACTCATAA | -0.0566
139 | AAACAAGG | 0.16
140 | ACACGAAA | -0.131
141 | AGTGCTCC | -0.116
142 | GCAGGCGA | -0.0907
143 | ACGGATTC | 0.237
144 | GCCTCTAA | 0.265
145 | ATACCTTG | -0.108
146 | CACAGGAA | 0.118
147 | GTATGCGA | 0.291
148 | AAGCTTCT | 0.184
149 | GGATTCCC | 0.418
150 | AGAATCCA | 0.249

Row | Sequence | PBM E-score
151 | AACCAGTA | 0.315
152 | AACATTTC | -0.0184
153 | AGTGGAAA | 0.0918
154 | TACCGTAA | 0.0593
155 | CGATGCCA | 0.156
156 | ATCCACGA | 0.0269
157 | AGGAAGTG | 0.213
158 | TCCCACGA | 0.244
159 | CGTCTCCC | 0.0616
160 | ATACAGGA | 0.308
161 | ACCGGATA | 0.00906
162 | CGTGGTGA | -0.09
163 | AATAGCCG | -0.0191
164 | CACTTCCG | 0.0282
165 | AGGAATCC | 0.459
166 | AGTTCCCA | 0.22
167 | GCCAGCTA | -0.135
168 | ACTGGACG | 0.303
169 | AGTCTATG | -0.147
170 | AGCATCTA | 0.319
171 | GCGCTTCA | -0.0425
172 | ATGGTTGC | 0.274
173 | CTTCCTTA | 0.153
174 | GGCGCCAA | 0.377
175 | TGGACAAA | 0.0886

Row | Sequence | PBM E-score
176 | GGACTCCA | 0.345
177 | GTCGGGGA | 0.102
178 | GCGTTCAC | 0.00885
179 | ATCAGCGG | 0.00888
180 | CATAGGCA | 0.0323
181 | ATCCGGAC | -0.106
182 | CAGCCATA | 0.022
183 | ATGGAACG | -0.0103
184 | CAACATTG | -0.0426
185 | ACTAATGC | 0.0263
186 | ATCCTGAC | 0.163
187 | ACGTGTAT | 0.0211
188 | CGATGCCC | 0.0343
189 | CCTAAATA | 0.129
190 | TGCTTCCA | 0.146
191 | AGCTAGGA | 0.0251
192 | AATAATGA | 0.0865
193 | AGGTTTTC | 0.0618
194 | AAATGGAA | 0.239
195 | GCGGCACC | 0.324
196 | CAGCTGCC | 0.352
197 | CGGCGCTA | -0.00295
198 | CATTCCAC | 0.0952
199 | AATTTTGG | 0.287
200 | AGGGAATA | 0.0244

Row | Sequence | PBM E-score
201 | ACAGGCAG | 0.252
202 | AAGTTGCG | 0.211
203 | CAGCTTCA | 0.0949
204 | GTACTTGA | -0.209
205 | CGGGTCTA | 0.0247
206 | AGCGTCTG | 0.175
207 | GCATCTAA | 0.303
208 | CTGGTTCC | 0.34
209 | CAACAGGA | 0.226
210 | ATATAGAG | 0.133
211 | AAGGATGT | 0.0399
212 | TCCACTCA | 0.189
213 | CGGCTCAA | 0.00705
214 | CGGCTGCC | 0.376
215 | AATACCAC | 0.097
216 | CGTAGGGC | -0.108
217 | AAGTTCAA | 0.0288
218 | CACCAAGG | 0.0974
219 | CTCTTTAA | -0.101
